From PubChem BioAssay
G9a inh – qHTS Assay for Inhibitors of Histone Lysine Methyltransferase G9a | G9a H3K9 monomethylation, AlphaScreen, 2 h | Potency, µM (top dose mostly 102 µM), for the others: top-dose activity, negative = inhibition, usual class: inhibitors | hit rate 8.8% among 350,000; also: % is scaled to controls: 0 for no effect and ±100 for the full control effect; nearly all actives have a fitted effect of over 75% in size
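Quantitative HTS format: methyltransferase activity on a biotin-tagged H3K9 peptide is measured by AlphaScreen, using a rabbit anti-monomethyl-H3K9 antibody with streptavidin donor and anti-IgG acceptor beads. Final levels are 20 nM enzyme, 500 nM peptide, 20 uM SAM; 2 h RT.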
JMJD2A Tudor – qHTS Assay for Inhibitors of JMJD2A-Tudor Domain; Lysine-specific demethylase 4A (Homo sapiens), O75164; hit rate 4.4% among 390,000; AID 504339, 2011; AlphaScreen JMJD2A-Tudor / H3K4me3 peptide binding; Potency, µM (highest dose often 114 µM), without a hit: at the highest dose activity change, negative = inhibition, actives largely listed as inhibitors; also: % is scaled to controls: 0 for no effect and ±100 for the full control effect; nearly all actives have a fitted effect of over 50% in size
L3MBTL1 inh – qHTS Assay for the Inhibitors of L3MBTL1; Lethal(3)malignant brain tumor-like protein 1 (Homo sapiens), Q9Y468; AlphaScreen L3MBTL1–H3K9me1 peptide binding; Potency, µM (series often up to 57.1 µM), without a hit: top-dose activity, negative = inhibition, most hits filed as inhibitors; hit rate 0.66% among 230,000; also: % is scaled to controls: 0 for no effect and ±100 for the full control effect; nearly all actives have a fitted effect of over 60% in size
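Displacement of a biotinylated histone H3(1-15) peptide monomethylated at Lys9 (75 nM) from L3MBTL1 (50 nM) was measured by AlphaScreen after a 30 min room-temperature compound incubation; cefsulodin titration served as intraplate control.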
BAZ2B block – qHTS Assay for Inhibitors of BAZ2B. Bromodomain adjacent to zinc finger domain protein 2B (Homo sapiens), Q9UIF8. AlphaScreen BAZ2B-H3K14Ac peptide displacement. Potency, µM (highest dose often 114 µM), for inactives: at the highest dose activity change, negative = inhibition, actives largely listed as inhibitors. hit rate 4.4% among 360,000. AID 504333, 2011; also: % is scaled to controls: 0 for no effect and ±100 for the full control effect; nearly all actives have a fitted effect of over 60% in size
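Protein-peptide AlphaScreen: BAZ2B 50 nM, b-H3K14Ac 50 nM, 1x PBS pH 7.4 + 0.01% Tween-20. Preincubation 30 min RT; cpd 30 min RT (top 110 uM); beads 20 min RT, light-protected.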
HP1b chromo inh – HTS for Inhibitors of HP1-beta Chromodomain Interactions with Methylated Histone Tails. Chromobox protein homolog 1 (Homo sapiens), P83916. AlphaScreen HP1-beta / biotin-H3K9me3 peptide binding. Potency, µM (titrated, usually from 114 µM), for inactives: top-dose activity change, negative = inhibition, actives largely listed as inhibitors. hit rate 0.56% among 390,000. AID 540317, 2011; also: nearly all actives have a fitted effect of over 70% in size
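Compound inhibition of the preformed complex between 50 nM HP1-beta and 50 nM biotinylated H3K9me3 peptide was read by AlphaScreen. Buffer was PBS pH 7.4 with 0.01% Tween-20. Incubations ran 30 min at room temperature, with 10 ug/mL donor/acceptor beads.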
Numbers without * were called inactive; ? = inconclusive; · = no result shown; [ ] = dose if it differs, or a comment. Sampled rows, rich in hits. Any-hit rate of the full collection: about 11%. Calls follow the shape of the dose curve; as a rule, active = well fitted inhibition curve with a large enough effect; inconclusive = small, poorly fitted or top-dose-only effect; inactive = no such curve, though single readings can be large or run the other way. Potency is read from the fitted curve at half-maximal effect.

SMILES	G9a inh	JMJD2A Tudor	L3MBTL1 inh	BAZ2B block	HP1b chromo inh
O=C(CC(NC(=O)C(F)(F)F)c1ccccc1)Nc1nnc(CCc2ccccc2)s1 (centres undefined)	10µM*	-17%	-9%	9%	-12%
COc1ccc(-c2nc(C)c(CCNC(=O)c3ccco3)s2)cc1	-3%[59 µM]	-15%	·	-20%	18%[57 µM]
Cc1cc(C(=O)CSc2cccc[n+]2[O-])c(C)n1-c1ccc(Br)cc1	35µM*	·	-24%	50µM*	·
CCCc1cc(=O)[nH]c(Nc2cc(Cl)cc(Cl)c2)n1	-8%[59 µM]	-1%	·	-1%	54%
Cc1ccc(Nc2nnc(SCC(=O)Nc3cccc(S(=O)(=O)NC4=NCCCCC4)c3)s2)cc1	-2%[2.33 µM]	-36%	-7%	?	0%
N#Cc1nc(Cc2ccccc2)oc1N1CCCC1	·	-33%	-10%	?	-8%
O=C(CCCCn1c(=O)c2ccccc2n(Cc2cccc(F)c2)c1=O)NCCc1ccccc1	-1%[59 µM]	-3%	·	0%	16%
Cc1nc(SCc2cc(=O)c3cccc(F)c3[nH]2)n[nH]1	-2%[59 µM]	7%	·	7%	32%[57 µM]
COc1ccc(NC(=S)NC(=NS(=O)(=O)c2ccc(Cl)cc2)c2ccccc2)cc1	·	-33%	-9%	·	?
COc1cc(NC(=O)c2cccc(Cl)c2Cl)ccc1NC(=O)c1cc2ccccc2o1	4%[59 µM]	-17%	·	-29%	38%
CC(=O)Nc1c([N+](=O)[O-])cc2[nH]c(=O)[nH]c2c1[N+](=O)[O-]	32µM*	-12%[11.4 µM]	-7%	-20%	-2%
O=C(OCc1cc(=O)n2nc(-c3cccs3)sc2n1)c1ccc(Cl)cc1	14%[59 µM]	-25%	·	-25%	13%
CC1CN(C(=O)/C=C/c2ccccc2[N+](=O)[O-])CC(C)O1 (centres undefined)	-4%	10µM*	-1%	-14%	23%[57 µM]
Cc1ccc(CCNC(=O)c2coc3nc4ccccc4nc23)cc1	·	40µM*	2%	0%	29%
COc1ccc(-n2c3c(cc(-c4nc(-c5ccc(Cl)cc5)cs4)c2=O)C(=O)CC(C)(C)C3)cc1	4.5µM*	-14%	·	?	46%
COc1ccc(C(Nc2ccccn2)c2ccc3ccc(C)nc3c2O)cc1C (centres undefined)	8.9µM*	?	·	?	-15%
CC1(C)CC(=O)c2cc(C#N)c(=O)n(-c3ccc(Cl)cc3)c2C1	14µM*	-7%	·	4%	36%
Cc1ccc(CN2CCN(/N=C/c3ccc(C(=O)O)cc3)CC2)cc1	7.9µM*	-19%	-11%	-7%	6%
S=C(NCc1cccnc1)Nc1cccc2ccccc12	-8%[59 µM]	-5%	2%	3%	49%
CCOC(=O)N1CCN(C(=O)CCCn2c(=S)[nH]c3ccc(Br)cc3c2=O)CC1	10µM*	-13%	·	-9%	24%
O=C1N=C(N2CCN(c3ccccc3)CC2)S/C1=C/c1cccs1	-20%[59 µM]	-25%	?	-33%	-1%
CCCCSc1nnc2c(n1)OC(C(=O)c1ccccc1)Nc1ccccc1-2 (centres undefined)	7.1µM*	·	·	?	·
COCCNC(=S)NNc1ccc(Cl)c(C(=O)O)c1	18µM*	-7%[11.4 µM]	-21%	?	-17%
COc1ccc(-c2nc(N3CCN(S(=O)(=O)c4ccc(F)cc4)CC3)c3ccccc3n2)cc1	·	-20%	·	·	37%
COc1ccc(C(=O)OCC(=O)c2ccc(S(=O)(=O)N3CCCCC3)cc2)c(OC)c1	?	-10%	-1%	10%	41%
SMILES	G9a inh	JMJD2A Tudor	L3MBTL1 inh	BAZ2B block	HP1b chromo inh
Cc1ccc2c(C)c(C(=O)NCCc3ccco3)oc2c1C	25%	-8%	·	-9%	15%
COc1ccccc1NC(=O)CN1CC(=O)Nc2ccccc21	20µM*	9%	-7%	·	37%
CCOc1ccc(NC(=O)CN(C)C(=O)c2cc(-c3ccc(OC)cc3)nc3ccccc23)cc1OCC	50µM*	-32%	-5%	-33%	19%
CC1(C)CC(=O)C(N=Nc2ccc(Br)cc2)=C(O)C1	-27%	-10%	-10%	-28%	-3%
CCOc1ccccc1CN1CCN(S(=O)(=O)c2ccccc2)CC1	16%[59 µM]	-7%	·	8%	64%
Cc1ccc(-c2cc(C(=O)NCc3ccco3)c3ccccc3n2)o1	?	50µM*	?	50µM*	-22%
CC(C)(C)c1ccc(NC(=O)CSc2nnc3scc(-c4ccccc4)n23)cc1	-43%[59 µM]	-21%	·	-18%	5%
CCN1CCN(CC(O)COc2ccc(C(C)=O)cc2)CC1 (centres undefined)	50µM*	-30%	1%	2%	52%
COc1cccc(C(=O)Nc2ccc3c(c2)C(=O)c2ccccc2C3=O)c1	-14%[59 µM]	18µM*	1%	-36%	-12%
CCOC(=O)c1c(S(=O)(=O)N2CCC(C(=O)N3CCN(c4ccc(F)cc4)CC3)CC2)c(C)n(C)c1C	2%[59 µM]	-22%	·	-35%	4%
Cc1cc(Br)ccc1N=C1NC(=O)CS1	20µM*	-10%	-10%	-22%	-7%
Cc1nnc(N/N=C\c2ccc(-c3cccc(C(=O)O)c3)o2)n1N	40µM*	25µM*	?	79µM*	-9%
O=C1CC(N2CCN(c3ccc(O)cc3)CC2)C(=O)N1c1ccc2c(c1)OCO2 (centres undefined)	16µM*	?	-21%	-22%	?
CCOc1ccc(CCNC(=O)c2ccc3c(=O)[nH]c4c(C(=O)NC(C)C)sc(=S)n4c3c2)cc1	45µM*	9%	·	?	20%
S=c1[nH]nc(COc2ccccc2)n1/N=C/c1ccccn1	?	4µM*	4%	13%	-13%
C=CCn1c(SCC(=O)c2ccccc2)nnc1-c1cc2ccccc2o1	50µM*	-17%	-5%	-4%	27%
CC1=C(C(=O)Nc2ccc(C)cc2C)C(c2cc(Br)ccc2F)n2ncc(C(=O)Nc3ccc(C)cc3)c2N1 (centres undefined)	-6%[59 µM]	8%	·	8%[57.1 µM]	21%
OCCC1CN(CC2CCCCC2)CCN1CC1CCCCC1 (centres undefined)	20%	-16%	2%	?	2%
COC(=O)c1ccc(CS(=O)(=O)c2ccc(F)cc2)o1	71µM*	-17%	·	-26%	54%
CCc1ccccc1N(c1nc(-c2ccc(OC)c(OC)c2)no1)c1nc(-c2ccc(OC)c(OC)c2)no1	-3%[59 µM]	-12%	·	-11%	22%
CCc1cccc(C)c1NC(=O)c1cccc(C(=O)Nc2c(C)cccc2CC)c1	-1%[59 µM]	-14%	·	-1%	-6%
COc1ccc(/C(O)=C2/C(=O)C(=O)N(Cc3ccco3)C2c2cccs2)cc1 (centres undefined)	10%[59 µM]	-20%	8%	?	29%
CCN(CC)c1ccc(C2C3CCCCC3(O)CCN2C(=O)c2cccs2)cc1 (centres undefined)	50µM*	?	?	?	-29%
COc1ccc([N+](=O)[O-])cc1/C=N/NC(=O)/C(=C\c1cccs1)NC(=O)c1ccccc1	89µM*	-23%	0%	-21%	6%
CSc1ccc(S(=O)(=O)N2CC(=O)Nc3ccccc32)cc1	-15%	-11%	·	-18%	28%
COc1cc(/C=C2/C(=O)NN(c3ccc(C)c(Cl)c3)C2=O)cc([N+](=O)[O-])c1O	11µM*	?	·	32µM*	-18%
FC(F)(F)c1ccc(/C=N/n2c(COc3ccccc3)n[nH]c2=S)cc1	-5%[2.33 µM]	?	·	?	-16%
COc1cc(NC(=O)C2CCN(S(=O)(=O)c3c(C)noc3/C=C/c3c(C)cc(C)cc3C)CC2)cc(OC)c1	0%[59 µM]	-13%	·	0%	16%[57 µM]
